rTrxR1 inhibitor = rat TrxR1 inhibition. Potency, µM (highest dose often 114 µM), inactives show at the highest dose activity change, negative = inhibition, hits mostly inhibitors. AID 588453. O89049. 390,000 tested, 1% active. recombinant rTrxR1, NADPH fluorescence consumption, selenite substrate; also: % is scaled to controls: 0 for no effect and ±100 for the full control effect; nearly all actives have a fitted effect of over 65% in size
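Rat TrxR1 (90 nM in the dispensed reagent) was pre-reduced with 400 uM NADPH for 5 min at room temperature, then incubated with compound for 15 min. After 400 uM selenite was added, NADPH fluorescence (Ex 340/Em 450 nm) was followed for 8 min.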
GLP-1R inv ag = acts as inverse agonist at human GLP-1 receptor; 410,000 tested, 1.6% active; Potency, µM (top dose mostly 38.3 µM), inactives show top-dose activity change, negative = inhibition, hits mostly inhibitors; P43220; HEK293 GLP-1R CRE-luciferase, luminescence, 24 h; GLP-1R form is constitutively active; also: % is scaled to controls: 0 for no effect and ±100 for the full control effect; nearly all actives have a fitted effect of over 55% in size
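Seeding at 200 cells/uL, 12 h culture, 24 hr compound treatment, then luciferase reagent and a luminescence read; cells are HEK293 stably expressing a constitutively active GLP-1R plus cAMP-responsive luciferase.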
HEK293 tox = cytotoxicity in counter-screen for GLP-1R inverse agonists; 410,000 tested, 0.13% active; HEK293 cAMP-luciferase reporter cells, luminescence, 24 h; Potency, µM (titrated, usually from 38.3 µM), without a hit: at the highest dose activity change, negative = inhibition, usual class: inhibitors;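 also: loss of luciferase light is scored as toxicity; % is scaled to controls: 0 for no effect and ±100 for the full control effect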
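1536-well qHTS counterscreen of the MLSMR; 200 cells/uL, 12 h pre-incubation, 23 nL cpd, 24 h at 37 deg C 5% CO2, luciferase detection reagent, 12 min RT, luminescence. Inhibition = undesired.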
IDH1 R132H inh = blocks human mutant IDH1 R132H enzyme; Potency, µM (top dose mostly 76.6 µM), without a hit: at the highest dose activity change, negative = inhibition, actives largely listed as inhibitors; 390,000 tested, 0.093% active; IDH1-R132H enzyme, NADPH consumption, diaphorase/resazurin fluorescence; O75874; also: % is scaled to controls: 0 for no effect and ±100 for the full control effect; nearly all actives have a fitted effect of over 65% in size
Target sequence (O75874 whole entry R132H, stated change not applied): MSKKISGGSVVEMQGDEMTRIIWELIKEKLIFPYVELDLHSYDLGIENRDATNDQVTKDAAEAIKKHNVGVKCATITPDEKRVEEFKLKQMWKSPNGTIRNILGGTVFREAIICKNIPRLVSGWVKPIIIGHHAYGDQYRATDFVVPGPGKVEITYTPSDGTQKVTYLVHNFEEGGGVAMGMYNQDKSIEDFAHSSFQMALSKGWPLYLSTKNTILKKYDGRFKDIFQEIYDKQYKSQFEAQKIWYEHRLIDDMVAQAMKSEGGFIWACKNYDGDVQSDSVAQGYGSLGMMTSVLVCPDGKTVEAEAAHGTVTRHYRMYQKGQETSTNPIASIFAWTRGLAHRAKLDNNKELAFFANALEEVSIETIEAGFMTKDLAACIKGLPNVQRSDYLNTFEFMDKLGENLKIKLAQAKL
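IDH1-R132H (0.5 ug/mL) preincubated 30 min with compound, then NADPH (0.016 mM) and alpha-KG (2 mM) added; 80 min at RT, pH 7.5. Remaining NADPH coupled via diaphorase/resazurin to fluorescence (540/590 nm); concentration-response curves normalized to no-enzyme control.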
TrxR1 substrate = is turned over as a substrate by rat TrxR1 | purified TrxR1 substrate turnover, NADPH consumption readout | Potency, µM (titrated, usually from 114 µM), for inactives: at the highest dose activity change, negative = substrate turnover | 390,000 tested, 0.01% active; also: % is scaled to controls: 0 for no effect and ±100 for the full control effect; nearly all actives have a fitted effect of over 50% in size
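Rat TrxR1, dispensed at 90 nM, was prereduced with 400 uM NADPH (final) for 5 min at ~22 deg C, then incubated with compound 15 min before 400 uM selenite. A first-read NADPH fluorescence drop versus no-compound background flagged substrates.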
GLP1R ag = GLP-1 receptor (human) agonism; P43220; HEK293 GLP-1R CRE-luciferase, luminescence, 4-6 h; cells express a hypersensitive GLP-1R form; Potency, µM (highest dose often 45.6 µM), without a hit: at the highest dose activation, usual class: activators; 380,000 tested, 0.007% active; also: % of control where 0% means no effect
Numbers without * were called inactive; ? = inconclusive; . = no result given; [ ] = another dose, or the depositor's remark. The list is not random: actives were taken first. Their share in the collection is about 2.7%. Calls follow the shape of the dose curve; as a rule, active = well fitted curve in the direction sought with a large enough effect; inconclusive = small, poorly fitted or top-dose-only effect, or another doubt; inactive = no such curve, though single readings can be large; an effect the other way counts as inactive or inconclusive. Potency is read from the fitted curve at half-maximal effect.

SMILES | rTrxR1 inhibitor | GLP-1R inv ag | HEK293 tox | IDH1 R132H inh | TrxR1 substrate | GLP1R ag
Cc1cc(C(=O)NNc2ccccc2F)no1 | -2.6% | ? | ? | -2.2% | -0.5% | 8.7%
COc1cc(/C=C2/C(=O)NN(c3cccc(Cl)c3)C2=O)cc(OC)c1O | ? | 2.82µM* | -10.9% | 24.6% | -10.0% | -1.4%
CCC(=O)N(CCC(c1ccccc1)c1ccc2c(c1)OCO2)Cc1ccc(OC(C)C)cc1 (configuration not stated) | 17.5% | 12.6µM* | -12.2% | -2.7% | 0.1% | -3.6%
Cc1cccc(OCc2ccc(-c3nc(C#N)c(NCCN(C)C)o3)o2)c1 | -11.0% | -9.6% | -14.0% | . | 10.1% | .
Cc1nc2ccc(NC(=O)c3ccc(Cl)c(S(=O)(=O)N(C)c4ccccc4)c3)cc2s1 | 9.5%[57.1 µM] | 1.78µM* | -1.0% | -5.6% | 9.3%[57.1 µM] | 7.3%
CCOC(=O)c1c(C)nc2sc(C(=O)Nc3ccc(OC)cc3)c(N)c2c1-c1ccc(OC)cc1 | 12.0% | -13.9% | -11.0% | 4.5% | 12.2% | -8.0%
COc1ccc(Cn2c(C(=O)O)c(CNCc3ccc(C)o3)c3ccc(OC)cc32)cc1 | -4.2% | 5.5% | ? | 28.1% | -1.6% | 1.7%
CCC(O)c1cc2c(cc1NC(=O)c1ccccc1F)OCCO2 (configuration not stated) | 21.2%[57.1 µM] | 8.6% | 1.0% | 10.7% | 2.6%[57.1 µM] | .
O=C(Cc1ccc([N+](=O)[O-])cc1)N/N=C/c1ccc([N+](=O)[O-])o1 | 14.1µM* | -6.7% | -25.3% | -9.7% | -3.3% | 11.2%
O=C(Nc1ccccc1)Nc1cc(OCC(F)(F)F)cc(OCC(F)(F)F)c1 | 17.1%[57.1 µM] | 2.82µM* | 5.62µM* | 0.2% | -27.2%[57.1 µM] | -0.1%
CN(C)CC(=O)Nc1ccc(Oc2ccc(Cl)cc2)cc1 | 27.4% | 5.01µM* | 9.4% | 1.6% | 1.7% | 15.3%
Clc1ccc(Cn2c(-c3cccnc3Cl)nc3ccccc32)cc1 | 1.6%[57.1 µM] | -9.3% | 8.2% | -2.1% | 0.5%[57.1 µM] | -5.8%
CN(C)c1ccc(C=O)cc1[N+](=O)[O-] | -12.1% | . | . | . | -16.4% | .
O=C(NCCN1CCOCC1)c1ccc(/C=C2\Sc3ccccc3N(Cc3ccccc3F)C2=O)cc1 | 1.9% | ? | 23.2% | 1.9% | -3.3% | -4.1%
O=C(N/N=C/c1ccc([N+](=O)[O-])s1)c1ccccc1Br | 20µM* | 2.9% | ? | 0.5% | -2.3% | 1.9%
CN1/C(=C\C(=O)c2ccco2)C(C)(C)c2ccccc21 | 10µM* | ? | 65.7% | 9.7% | 2.4%[57.1 µM] | -7.1%
CN(C)CCCNc1oc(-c2cccc(Cl)c2)nc1C#N | 14.9% | 6.31µM* | -1.7% | 2.7% | 206.6% | -1.6%
O=P(O)(O)OC[C@@H](O)CO | . | . | . | . | . | 19.0%
Cc1[nH]c2ccccc2c1/C=N/NC(=S)NC(C)C | ? | ? | ? | 13.3% | -17.2%[57.1 µM] | 15.1%
CCn1c(O)c(N=NC(=S)NCC2CCCO2)c2ccccc21 (configuration not stated) | 4.4% | 2.82µM* | ? | 1.8% | 0.1% | 7.2%
O=C(Oc1ccccc1[N+](=O)[O-])c1cccnc1 | 14.1µM* | 0.0% | 0.2% | -0.7% | -4.1% | 2.2%
CCOC(=O)C1CCN(c2ncnc3c2nnn3C)CC1 | 5.0%[57.1 µM] | 2.9% | 6.8% | -20.1% | -3.5%[57.1 µM] | .
CCCCN(Cc1ccccc1)c1ncnc2nc[nH]c12 | 6.4% | ? | -1.7% | 2.5% | 2.0% | 9.3%
NS(=O)(=O)c1ccc(CCNC(=O)c2cc(-c3ccc(Br)cc3)nc3ccccc23)cc1 | 0.5% | ? | 11.2µM* | -2.0% | 2.1% | -1.1%
Clc1ccc2nccnc2c1 | ? | . | . | . | 15.7% | .
SMILES | rTrxR1 inhibitor | GLP-1R inv ag | HEK293 tox | IDH1 R132H inh | TrxR1 substrate | GLP1R ag
CC(=O)c1ccc(Sc2nnnn2-c2ccccc2)c([N+](=O)[O-])c1 | 7.94µM* | ? | -38.4% | -6.1% | 3.8% | -14.3%
O=C(Nc1ccncc1)Nc1cccc(C(F)(F)F)c1 | 12.4% | 10µM* | -16.0% | -5.8% | -1.8% | -3.2%
CCOc1ccc(NC(=O)CC2C(=O)N(c3ccc(Cl)cc3)C(=O)N2Cc2cccs2)cc1 (configuration not stated) | 23.1% | 4.6% | 1.4% | -4.5% | 6.2% | .
CC1(C(=O)N/N=C/c2ccc([N+](=O)[O-])o2)CC1(Br)Br (configuration not stated) | 44.7µM* | 14.0% | ? | 7.4% | -7.3% | 5.4%
CCC(C)Sc1cccc(-c2nc3cnccn3c2NC2CCCCC2)c1 (configuration not stated) | 7.0% | 10µM* | 113.3% | -0.9% | 2.1% | -1.9%
COc1cccc(CC2(CO)CCCN(C/C=C/c3ccccc3OC)C2)c1 (configuration not stated) | -4.1% | ? | -4.6% | 1.0% | -2.6% | 3.4%
Cc1cc(Nc2ccccc2C(=O)O)n(-c2cccc(Cl)c2)n1 | -5.3% | -35.1% | 2.3% | -2.4% | -5.2% | -8.0%
O=S(=O)(NC(=S)NC1CCCCC1)c1ccc(Cl)cc1 | 2.82µM* | -23.7% | -3.8% | -1.0% | 1.7% | -3.4%
CC(=O)n1cc(N(C(=O)CCl)c2ccc([N+](=O)[O-])cc2)c2ccccc21 | 1.12µM* | ? | ? | -0.7% | -1.2% | -1.2%
CCN(CC)CCCn1c2c(c(SCC(=O)Nc3ccc(C)c(F)c3)nc1=O)CCC2 | -8.5% | 10µM* | 5.5% | 2.4% | -7.5% | 1.4%
CCOc1cc(CNc2ccc(O)cc2)ccc1OCc1ccc(Cl)cc1 | 50.1µM* | 5.8% | -6.4% | 13.7% | -8.3% | .
CCN(CC)CCN(C(=O)CCS(=O)(=O)c1ccccc1)c1nc2cc(C)cc(C)c2s1 | 14.1µM* | ? | ? | 2.9% | 11.6% | -4.1%
Cc1cccnc1NC(=S)NC(=O)c1cncc(Br)c1 | 31.6µM* | ? | ? | 6.4% | 10.0% | -8.4%
Cc1sc(-c2cc3c([nH]c2=O)CC(c2ccccc2)CC3=O)nc1-c1ccc(Cl)cc1 (configuration not stated) | -1.9% | 1.26µM* | ? | -10.2% | 0.9% | .
Cc1ccccc1CN1C(=O)/C(=C\c2ccc(C(=O)NCCN3CCOCC3)cc2)Sc2ccccc21 | 16.8% | 11.2µM* | 39.1% | 1.5% | -0.8% | -2.0%
